According to ChEMBL document CHEMBL3988442, “University of Dundee, Small-Polar-MMV Screening Library” (2021):
Out of some 48,000 compounds screened, about 13,000 (27%) showed an effect of 50% or more. Some of the results follow.

The compounds below were run on Wolbachia pipientis (assay: Anti-Wolbachia Cell-Based Screen). Conditions: 5 µM.
Assay type: functional
Design: scale not given: in the data most compounds retested in dose-response had high values

SMILES | Percent Effect
CCn1c(CN2CCCC2)nnc1C1CCN(Cc2cccnc2)CC1 | -3.145%
CC(C)CC(NC(=O)C1=CCCC1)C(=O)N1CCC(CO)CC1 (stereo not drawn) | 0.4021%
CC(C)C(=O)NC1CCCN(C(=O)c2ccc(O)c(Cl)c2)C1 (stereo not drawn) | 88.73%
O=C(Nc1cccc(F)c1)C1CCN(Cc2noc(C3CC3)n2)CC1 | -5.725%
Cc1nc(CN(C)C2CCN(Cc3sc(C)nc3C)C2)no1 (stereo not drawn) | -5.233%
CC(C)OC(=O)N1C[C@H]2CC[C@@H]1CN(C(=O)c1ccccn1)C2 | 1.179%
Cc1noc(C)c1CN(C)C(=O)c1ccc(NC2CC2)nc1 | -0.4037%
COc1ccc(-c2n[nH]cc2CN(C)Cc2nonc2C)c(F)c1 | -4.147%
CCn1c(Cn2ccnc2)nnc1C1CCN(Cc2ccc(C)o2)CC1 | -1.566%
Clc1cc(CN2CCCC(Cn3cncn3)C2)c2ncccc2c1 (stereo not drawn) | -5.34%
CCNc1cc2c(nn1)CCN(C(=O)C(C)c1c(C)noc1C)C2 (stereo not drawn) | 124.9%
COc1cccc(CN2CCC(Cc3cnc(CN(C)C)cn3)CC2)c1 | 111.9%
CC(C)C(NC(=O)N1CCN(c2ccc(Cl)cc2)CC1)C(=O)NC1CC1 (stereo not drawn) | 0.3878%
CC(C)c1nnc2n1CCN(C(=O)c1ccc3c(c1)COC3)C2 | 4.471%
Cc1ccoc1C(=O)N1CCCN(Cc2cnn(C)c2)CC1 | 85.33%
Cc1cc(Cc2ccccc2)cc(C2CCCNC2)n1 (stereo not drawn) | 107.8%
COCCN1C(=O)[C@]2(CC[C@@H]3CN(Cc4ccccc4F)C[C@@H]32)N=C1C.O=C(O)C(F)(F)F | 90.53%
CCN(CC)C(=O)CCCNC(=O)c1csc(NC2CC2)n1 | -10.76%
OCCCN1CCCC1c1cccc(Br)c1 (stereo not drawn) | -6.004%
CC(C)(C(=O)N1CCC(CS(N)(=O)=O)CC1)c1ccccc1F | -25.38%
CCOCC(=O)NC1(c2cccc(Cl)c2)CC1 | -6.24%
COc1cccc(C(=O)NCC(O)c2cccs2)c1 (stereo not drawn) | -0.6339%
COCCN(C)[C@@H]1c2ccccc2C2(CCNCC2)[C@H]1O | 2.267%
Cc1noc(C(C)C)c1C(=O)NCc1cc(F)cc(F)c1 | -8.359%
COc1ccccc1C(C)CNC(=O)c1c(C)nn(C)c1OC (stereo not drawn) | -4.025%
CN(Cc1cnn(C)c1)S(=O)(=O)N1CCCCC1 | -3.727%

SMILES | Percent Effect
CC1c2ncc(Cn3cncn3)n2CCN1C(=O)[C@H]1CCCO1 (stereo partly drawn) | 86.12%
O=C1CCCCN1CC(=O)N1CCCC(c2ccccc2)C1 (stereo not drawn) | -3.382%
Cc1ccc(N(C)CC(O)COCc2ccccc2F)c(C)c1 (stereo not drawn) | 0.5576%
c1cnnc(N2CCCC2CNc2ncnc3ccccc23)c1 (stereo not drawn) | 0.08494%
CCN(CC)[C@@H]1CN(C(=O)c2ccc(C#N)cc2)[C@@H]2CCCO[C@H]12.O=C(O)C(F)(F)F | -2.681%
Cc1ccsc1-c1nccn1CCN1CCCCC1CO (stereo not drawn) | 8.185%
Cc1nc(N2CCCC2)nc2c1CCN(Cc1nccn1C)CC2.O=C(O)C(F)(F)F | 105.6%
OC1(CNCc2ccc(F)c(C(F)(F)F)c2)CCOC1 (stereo not drawn) | -11.97%
COc1cc(OC)c2c(=O)oc(CC(O)CC(C)=O)cc2c1 (stereo not drawn) | 8.997%
COC(=O)C(CNC(=O)Nc1nncs1)Cc1cccc(C)c1 (stereo not drawn) | -9.936%
Cc1nnc2n1CCN(C(=O)c1ccn(-c3cccc(F)c3)n1)C2 | 108.9%
COc1cc2c(cc1-c1nc3c(cnn3C(C)C(C)C)[nH]1)OCO2 (stereo not drawn) | -3.309%
Cc1cccc(COC[C@@]23CCC[C@@H]2CN(S(=O)(=O)N(C)C)C3)n1.O=C(O)C(F)(F)F | -15.69%
CCn1c(C)nnc1SCCNc1nc(C)ncc1S(C)(=O)=O | -10.91%
CCCn1nc2c(cc1=O)CN(Cc1ccccn1)CC2 | -24.61%
CN(Cc1ccsc1)C(=O)c1cccc(S(=O)(=O)NC(C)(C)C)c1 | 0.007999%
Cc1nc(CN2C[C@@H]3CN(C(=O)c4cnccn4)C[C@@H]3C2)cs1.O=C(O)C(F)(F)F | 0.3524%
CN(Cc1cccs1)c1nc2c(cnn2C(C)(C)C)c(=O)[nH]1 | -5.539%
CC(C)n1cc(C(=O)NCC(CO)Cc2cccs2)cn1 (stereo not drawn) | 100.7%
COCCOC[C@]1(CNCc2ccc(F)cc2)C[C@@H](O)[C@@H](O)C1.Cl | 9.118%
COc1ccccc1CN1C[C@@H](F)[C@@H](OCc2nc3ncccc3[nH]2)C1 | -5.339%
CCc1nccn1CCCNc1nccc(-c2c(C)nn(C)c2C)n1 | 0.4363%
Cc1nc(C)n(CCCNc2ncnc(C)c2C)n1 | -4.271%
CN(C)C(=O)N1C[C@@H]2CC[C@H](C1)N(C(=O)CCCn1cncn1)C2 | -23.9%
Cc1nccn1CCC(=O)N1CCCN(c2ccccc2)CC1 | 21.45%
Cn1ccnc1C(O)(CCNCc1ccco1)C(F)(F)F (stereo not drawn) | -13.62%

SMILES | Percent Effect
Cc1cccc(NC(=O)CN(C)C(=O)c2scnc2C)n1 | 117.3%
CC(C)Cc1cc(C(=O)N2CCC(Cc3cnn(C)c3)C2)cc(O)n1 (stereo not drawn) | 0.7528%
O=C(CN1CC(n2cccn2)C1)NCCc1ccc(F)cc1 | 97.63%
CC(=O)N1CCCC1c1cccc(NCc2ccccc2F)n1 (stereo not drawn) | 111.2%
CS(=O)(=O)NC1CCN(Cc2coc(-c3ccccc3)n2)CC1 | -0.3699%
CCc1nc(CN2CCN(C(=O)C3CCCCC3)CC2)cs1 | 4.149%
c1ccc(CCN2CCCC(Cn3ccnc3)C2)cc1 (stereo not drawn) | -0.01768%
Cn1c(C(=O)NS(C)(=O)=O)ccc1-c1ccccc1 | -9.851%
CSCC1CCCN1CCc1ccncc1 (stereo not drawn) | 7.935%
Cc1nnc(NCc2ccccc2Cl)c(C#N)c1C | 4.284%
Cc1csc(CN2CC[C@H]3C[C@H](c4nnc(C)[nH]4)O[C@@H]3C2)n1 | 1.224%
CC(c1ccc(Cl)cc1)N1CCN(CCCS(N)(=O)=O)CC1 (stereo not drawn) | 8.4%
CCCN1CCC(c2nc3ccc(-c4cccc(F)c4)cn3n2)CC1.O=C(O)C(F)(F)F | 109.7%
Cc1cccc(CN2CCc3ncnc(Oc4cccnc4)c3CC2)n1 | 126.9%
COC(=O)CN(Cc1ccccc1C)C(=O)CCNC(=O)C(C)(C)C | 10.54%
Cc1nnc([C@H]2CC[C@@H]3[C@@H](CCN3CC3CCOCC3)O2)o1 | -4.928%
O=C(NCc1cccc(F)c1)c1cccc(C(=O)N2CCCC2)n1 | 8.268%
Cc1nn(C)c(C)c1C1CCCN1C(=O)c1ccc(NC2CC2)nc1 (stereo not drawn) | -8.845%
CN(Cc1c(F)cccc1Cl)C(=O)c1cnn(CCN2CCCCC2)c1 | 4.459%
CN(C)C(=O)COC1COC2(CCN(c3cnccn3)CC2)C1.O=C(O)C(F)(F)F (stereo not drawn) | 7.565%
Cc1cccc(OCCNC(=O)Cn2ccc(C)cc2=O)c1 | 104.8%
Cc1cc(C)n(CC2CN(CC(=O)Nc3nncs3)CCO2)n1 (stereo not drawn) | -6.247%
Cc1cnn(C2CCCN(C(=O)CCc3ccncc3)C2)c1 (stereo not drawn) | 119.7%
CCC(C)N(Cc1cccnc1)Cc1cc2c(cc1Cl)OCO2 (stereo not drawn) | -26.91%
Cc1nc2c(c(N3CCCOCC3)n1)CCN(c1nccs1)CC2 | 108.7%
O=C(c1nc(Cc2c[nH]c3ccccc23)no1)N1CCCCC1 | 107.9%

SMILES | Percent Effect
CN(C)C(=O)c1nnn(-c2ccc(Br)cc2)n1 | 110.9%
CCS(=O)(=O)N1Cc2ncn(C)c2C(COCC2CCOCC2)C1.O=C(O)C(F)(F)F (stereo not drawn) | -11.73%
Cc1ccsc1CN(C)Cn1nccc1-c1cccnc1 | 34.48%
O=C1CN(Cc2nnc(-c3ccc(Br)cc3)o2)CCN1 | -13.92%
O=C(CCNC1(c2nccs2)CCCC1)N1CCOCC1 | -14.98%
Cc1cc(F)ccc1NCC(=O)NCC(F)(F)F | 8.632%
CCN1CCOCC12CCN(c1cnccn1)CC2.O=C(O)C(F)(F)F | 94.98%
Cc1nc(CCNC(=O)C2CC(=O)N(C(C)(C)C)C2)sc1C (stereo not drawn) | 2.949%
CCOc1cccc(COC(=O)c2cc(Cl)ccn2)n1 | -4.3%
CCN1C(=O)C2(CCOCC2)c2cc(NC(=O)c3cnoc3C)ccc21 | -1.334%
Cc1ccccc1OCCCNC(=O)C1(C)CC(=O)N2C=CC=CC2=N1 (stereo not drawn) | 112.8%
CC(C)CC(C)N(C)C(=O)CCn1cccn1 (stereo not drawn) | 9.677%
Cc1cccc2c(=O)c(C(=O)N3CCCC4(CN(C)C(=O)O4)C3)c[nH]c12 (stereo not drawn) | 3.697%
CC(C)N1CCC(CC(=O)N2CCCCC2CCn2cccn2)CC1 (stereo not drawn) | 17.49%
CCc1nncn1CCNC(=O)Nc1ccc2c(c1)CCCO2 | -5.053%
O=C(C[S+]([O-])Cc1csc(C2CCCC2)n1)NC1CCCC1 (stereo not drawn) | -2.557%
Cc1nccn1CCCC(=O)N1CCN(c2cccnc2)CC1 | -0.7063%
Cc1cc(C)n(CC2CCCN2Cc2ccc(F)cc2C#N)n1 (stereo not drawn) | -16.28%
COCc1nccc(C2CCCN(Cc3ccc(SC)cc3)C2)n1 (stereo not drawn) | -16.87%
c1cc(-c2ccc(CN3CCCC4(CCNC4)C3)s2)[nH]n1 (stereo not drawn) | 24.12%
CC(C)(C)c1n[nH]c(C2CN(CCc3cccs3)CCO2)n1 (stereo not drawn) | 121.2%
O=C(CC(F)(F)F)N1C[C@@H]2CC[C@H](C1)N(Cc1ccccc1)C2=O | -3.015%
CNC(=O)c1cccc(NC(=O)Cn2nc(-c3cccs3)oc2=O)c1 | -3.203%
O=C(c1cscn1)N(CCCO)S(=O)(=O)c1cccs1 | 7.908%
Cc1ccc(-c2nc(CN3CCN(CCO)CC3)co2)cc1 | 88.55%
